Laboratory results as given in PubChem BioAssay AID588453 (National Center for Advancing Translational Sciences (NCATS), 2011).
Out of some 390,000 compounds screened, about 4,000 (1%) were called active. Another 4% or so got no clear call; they are omitted. Calls follow the shape of the dose curve; as a rule, active = well fitted inhibition curve with a large enough effect; inconclusive = small, poorly fitted or top-dose-only effect; inactive = no such curve, though single readings can be large or run the other way. For the sample, actives were picked, then their nearest neighbours and some compounds at random.

Target: Thioredoxin reductase 1, cytoplasmic (Rattus norvegicus) (UniProt O89049)
Assay: qHTS Assay for Inhibitors of Mammalian Selenoprotein Thioredoxin Reductase 1 (TrxR1): qHTS; also: nearly all actives have a fitted effect of over 65% in size
Conditions: recombinant rTrxR1, NADPH fluorescence consumption, selenite substrate; series mostly up to 114 µM; activity change, negative = inhibition: at the top concentration
In short: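 Rat TrxR1 (90 nM in the dispensed reagent) was pre-reduced with 400 uM NADPH for 5 min at room temperature, then incubated with compound for 15 min. After 400 uM selenite was added, NADPH fluorescence (Ex 340/Em 450 nm) was followed for 8 min.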
% is scaled to controls: 0 for no effect and ±100 for the full control effect; potency is read from the fitted curve at half-maximal effect.

Sequence of Thioredoxin reductase 1, cytoplasmic (Rattus norvegicus) (O89049 whole entry, looked up): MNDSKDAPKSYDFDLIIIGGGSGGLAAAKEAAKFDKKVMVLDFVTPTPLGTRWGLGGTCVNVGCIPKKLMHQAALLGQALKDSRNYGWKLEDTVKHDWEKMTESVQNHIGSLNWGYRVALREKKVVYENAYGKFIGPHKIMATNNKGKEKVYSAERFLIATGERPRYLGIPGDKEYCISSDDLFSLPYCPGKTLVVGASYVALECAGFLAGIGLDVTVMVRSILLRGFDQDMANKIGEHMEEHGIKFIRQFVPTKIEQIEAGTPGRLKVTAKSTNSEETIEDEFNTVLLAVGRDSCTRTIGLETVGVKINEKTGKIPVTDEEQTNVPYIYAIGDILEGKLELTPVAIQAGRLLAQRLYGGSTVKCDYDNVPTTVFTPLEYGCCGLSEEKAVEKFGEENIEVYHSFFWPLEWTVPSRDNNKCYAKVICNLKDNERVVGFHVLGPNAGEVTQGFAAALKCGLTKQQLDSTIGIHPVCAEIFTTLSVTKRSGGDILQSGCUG

Compound | activity change, negative = inhibition | Potency
CSc1ccccc1NC(=O)CCS(=O)(=O)c1nc(-c2cccs2)cc(C(F)(F)F)n1 |  | 14.1 µM (active)
O=C(Nc1cccc(Cl)c1)c1csnn1 | 12% (inactive) | 
CCOC(=O)Nc1ccc2c(c1)N(C(=O)CN1CCN3CCCC3C1)c1ccccc1CC2 (centres undefined) | -5.17% (inactive) | 
O=C(CCS(=O)(=O)c1cc(Br)cc2c1N(C(=O)C1CC1)CC2)Nc1ccc(C(F)(F)F)cc1 | 13.6% (inactive) | 
COC(=O)c1ccccc1NC(=S)NC(=O)c1ccccc1F |  | 25.1 µM (active)
CC(C)N(C(=O)CN1CCN(S(=O)(=O)c2ccc(Br)s2)CC1)C(C)C | -0.117% (inactive) | 
COc1cc(OC)c(OC)cc1/C=C/c1nc2ccccc2c(=O)n1-c1ccc(Br)c(C)c1 | 11% [at 57.1 µM] (inactive) | 
COc1ccc(C(=O)C2CCCN(C(=O)c3cnsn3)C2)c(C)c1 (centres undefined) | 21.1% (inactive) | 
CCOC(=O)Nc1ccc(S(=O)(=O)N(C)C(C)C)cc1 | 23% (inactive) | 
CC(C)CNC(=S)NC(=O)c1ccc(Cl)cc1 |  | 14.1 µM (active)
COc1cc2[nH]c(C)c(CCN3CCN(c4ccccc4)CC3)c2cc1OC | -33.1% (inactive) | 
CCc1ccccc1NC(=O)CSc1nc(C)c(C(=O)Nc2ccccc2)c(-c2ccc(Cl)cc2)c1C#N | 17.1% (inactive) | 
Cc1cc(-c2ccc(C)c(S(=O)(=O)N3c4ccccc4CC3C)c2)on1 (centres undefined) | 2.98% [at 57.1 µM] (inactive) | 
CCc1ccc(NS(=O)(=O)c2ccc3[nH]cc(C(=O)NCCc4cccc(C)c4)c(=O)c3c2)cc1 | 40.2% [at 57.1 µM] (inactive) | 
CC(C)(C)OC(=O)N1CCC(c2c(C(=O)Nc3ccc4c(c3)OCO4)cnn2-c2ccccc2)CC1 | 8.02% [at 57.1 µM] (inactive) | 
COc1cccc(CNC(=O)C(=O)NCC(c2cccs2)S(=O)(=O)c2ccccc2)c1 (centres undefined) | 14.7% [at 57.1 µM] (inactive) | 
C[n+]1ccccc1C1CCCC/C1=N\Nc1ccc([N+](=O)[O-])cc1[N+](=O)[O-] (centres undefined) | -2.33% (inactive) | 
COc1ccccc1C(=O)N/C(=C/c1ccco1)C(=O)Nc1ccc(C(=O)O)cc1 | -32.6% (inactive) | 
CNC(=O)NC(=O)CSc1nnc(-c2ccc(F)cc2)n1CC1CCCO1 (centres undefined) |  | inactive
COc1ccc2c(c1)CCc1c(C(=O)N3CCCC3)noc1-2 |  | 35.5 µM (active)
c1ccc(CSc2nnc(-c3ccco3)c(-c3ccco3)n2)cc1 |  | 2.51 µM (active)
Cc1cccc(CN2Cc3cccc4c3[C@H](C=CC4)CC2=S)c1 | -7.23% (inactive) | 
COc1ccc(CN2CCNC(=O)C2CC(=O)N(C)Cc2ccccn2)cc1OC (centres undefined) | -4.61% [at 57.1 µM] (inactive) | 
Cc1ccc(S(=O)(=O)N(Cc2nc(-c3ccc(Cl)cc3)no2)C2CCCCC2)cc1 | 32.3% (inactive) | 
CCOC(=O)c1c(NC(=O)c2ccc(S(=O)(=O)N3CCCC(C)C3)cc2)sc2c1CCN(C(C)C)C2 (centres undefined) | 12.5% [at 57.1 µM] (inactive) | 

Compound | activity change, negative = inhibition | Potency
O=C(Cn1c(-c2cccs2)cc2ccccc21)NCCc1ccc(Cl)cc1 | 5.31% (inactive) | 
CC(CCCc1ccccc1)NC(=O)c1nn(-c2ccc(Cl)cc2)nc1CO (centres undefined) | 15% (inactive) | 
Cc1ccc(N(CC(=O)NCC(C)c2ccccc2)S(=O)(=O)N(C)C)cc1 (centres undefined) | 9.43% [at 57.1 µM] (inactive) | 
O=c1[nH]c2cc(Br)ccc2n2cccc12 | 10.7% (inactive) | 
Cc1ccc(Cl)cc1N(C)C(=O)C1CCCN(c2ncnc3onc(-c4ccc(F)cc4)c23)C1 (centres undefined) | 19.6% (inactive) | 
CC1CCN(C(=O)c2ccc(S(=O)(=O)Cc3cc(F)ccc3F)c([N+](=O)[O-])c2)CC1 |  | 10 µM (active)
COc1ccc(-c2nc(CN3CCN(c4ncccn4)CC3)c(C)o2)cc1C | 24.7% [at 57.1 µM] (inactive) | 
CSc1nc(-c2ccc(F)cc2)nc2c1Cc1c(CO)cnc(C)c1O2 | 21.4% (inactive) | 
CN(C)c1ccc(/C=C/c2sc3ccccc3[n+]2C)cc1 | -0.933% (inactive) | 
CCCc1nc2c([nH]1)C(c1cccnc1)C(C#N)=C(N)O2 (centres undefined) | -0.372% (inactive) | 
COc1ccccc1/C=C/C1=NC(=C\N(C)C)/C(=O)O1 | 9.66% [at 57.1 µM] (inactive) | 
Nc1ccc(/C=C/c2ccnc3ccccc23)c([N+](=O)[O-])c1 | 2.67% (inactive) | 
COc1ccc(CCNC(=O)c2nn(C)c3c2CSc2ccccc2-3)cc1OC | 9.84% (inactive) | 
CCN1CCC(O)(/C=C/c2ccc(C)cc2)C(C(=O)/C=C/c2ccc(C)cc2)C1 (centres undefined) |  | 1.26 µM (active)
CCc1ccc(NC(=O)CCCc2nnc3n(CCCOC)c(=O)c4sccc4n23)cc1 | 23.7% (inactive) | 
Cc1nn(C)c2c1c(C(F)(F)F)cc(=O)n2C(C)C(=O)NCc1ccc(Cl)cc1 (centres undefined) | 2.18% [at 57.1 µM] (inactive) | 
CCOc1ccc(C(=O)CCN2CCOCC2)cc1 |  | 3.16 µM (active)
CCN(CC)/[N+]([O-])=N/Oc1cc(O/[N+]([O-])=N/N2CCCC2CO)c([N+](=O)[O-])cc1[N+](=O)[O-] (centres undefined) | 27.8% (inactive) | 
COc1cc(C(=O)N(Cc2ccc(C(C)C)cc2)C2CCS(=O)(=O)C2)cc(OC)c1OC (centres undefined) | 1.01% (inactive) | 
Brc1ccc2c(c1)NC(c1cccnc1)=NC(c1ccccc1)=N2 | 25% (inactive) | 
Cc1ccc(-c2c3c(=O)n(C)c(=O)n(C)c3cn2-n2cnnc2)cc1 |  | 50.1 µM (active)
O=C(Cc1ccccc1)Nc1sc2c(c1C(=O)Nc1ccc(Br)cc1)CCC2 | 9.27% (inactive) | 
CCOC(=O)C(=Cc1ccccc1OC)C(=O)OCC |  | 44.7 µM (active)
CCCCCCCC(=O)NC(Nc1ccccc1OC)C(Cl)(Cl)Cl (centres undefined) | 7.59% (inactive) | 
